HT1080 IDH1KD tx: HT-1080 IDH1 knockdown cell toxicity (counter line) | HT-1080 IDH1 knockdown viability, ATP luminescence, 48 h | Potency, µM (titrated, usually from 46.1 µM), for inactives: top-dose activity, negative = toxicity, hits mostly cytotoxic | 360,000 tested, 2% active;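 also: potency is read from the fitted curve at half-maximal effect; 0% = DMSO wells and -100% = cell-free medium wells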
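Cytotoxicity counter-line: IDH1KD HT-1080, 48 h, CellTiter-Glo. Curves classed by r2, magnitude and activity.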
DT40 TDP1 no CPT: qHTS for Inhibitors of human tyrosyl-DNA phosphodiesterase 1 (TDP1): qHTS in cells in absence of CPT; DT40 Tdp1-/- hTDP1 cells, no CPT, ATP luminescence, 48 h; Potency, µM (titrated, usually from 46.2 µM), for inactives: at the highest dose activity change, negative = growth inhibition, actives largely listed as inhibitors; 420,000 tested, 15% active; AID 686978, 2013; also: potency is read from the fitted curve at half-maximal effect; nearly all actives have a fitted effect of over 55% in size
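Camptothecin absent (DMSO only). Human TDP1-complemented DT40 knockout cells, 400 cells/well, 37 °C for minimum 48 hr; ATP measured via CellTiter-Glo, 30 min dark incubation, luminescence.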
IL1B secr inh: inflammasome signaling inhibition, IL-1 beta readout | AID 743279 | activity change, % at 57.5 µM | 360,000 tested, 4.7% active | THP-1 LPS/ATP IL-1B secretion, AlphaLISA, 16 h; stronger effect = lower value; in the data active = activity change below about -50%; inconclusive = mostly about -30% to -49%
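THP-1 cells pretreated 1 hr with compounds (up to 57.5 uM final), then stimulated with LPS (250 ng/mL final) plus ATP (1.25 mM final); secreted IL-1B measured by AlphaLISA after 16 hr, decreased signal indicating inhibition.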
TDP1 cell CPT: growth inhibition of DT40 Tdp1-/-;hTDP1 cells with camptothecin (screen for TDP1 inhibitors). AID 686979. 420,000 tested, 12% active. Potency, µM (doses to about 46.2 µM), without a hit: at the highest dose activity change, negative = growth inhibition, actives largely listed as inhibitors. chicken DT40 Tdp1-/-;hTDP1 cells + 20 nM CPT, ATP luminescence, 48 h; also: potency is read from the fitted curve at half-maximal effect; nearly all actives have a fitted effect of over 55% in size
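Chicken DT40 Tdp1-/- cells stably complemented with human TDP1 were seeded at 400 cells/well in medium containing 20 nM camptothecin, exposed to pin-transferred compounds, and grown at 37 °C for at least 48 hr. Viability was read as ATP luminescence.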
HT1080-NT tox: kills 2HG-producing HT-1080-NT fibrosarcoma cells | HT-1080-NT fibrosarcoma viability, CellTiter-Glo ATP luminescence, 48 h | Potency, µM (doses to about 46.1 µM), inactives show top-dose activity, negative = less viability, actives largely listed as cytotoxic | 360,000 tested, 1.6% active;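 also: NT is the 2HG producing partner of a matched IDH1 knockdown line; potency is read from the fitted curve at half-maximal effect; 0% = DMSO-treated cells and -100% = media-only wells without cells; nearly all actives have a fitted effect of over 55% in size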
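Toxicity toward the 2HG-producing NT line was scored as %Activity, normalised to DMSO and no-cell wells, from CellTiter-Glo luminescence after 48 hours' treatment.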
An asterisk follows results filed as active; u = inconclusive; x = not tested or not shown; ! = a repeat was not active; [ ] = another dose, or the depositor's remark. An excerpt weighted towards active compounds, which were near 19% of everything screened. Unless noted, calls follow the shape of the dose curve; as a rule, active = well fitted curve in the direction sought with a large enough effect; inconclusive = small, poorly fitted or top-dose-only effect, or another doubt; inactive = no such curve, though single readings can be large; an effect the other way counts as inactive or inconclusive. Unless noted, % is scaled to controls: 0 for no effect and ±100 for the full control effect.

SMILES | HT1080 IDH1KD tx | DT40 TDP1 no CPT | IL1B secr inh | TDP1 cell CPT | HT1080-NT tox
FC(F)(F)c1cccc(NC(=S)N2CCN(c3cccc(C(F)(F)F)c3)CC2)c1 | u | 15µM* | -2 | u | -20%
CCO[C@@H]1OC(C(=O)N2CCN(Cc3ccc4c(c3)OCO4)CC2)=C[C@H](C)[C@H]1CCCO | 3% | u | -3 | -7% | -1%
CCOC(=O)c1ccc2[nH]c(CSc3nnc(-c4cccc(F)c4)n3C)cc(=O)c2c1 | x | 2% | x | 2% | x
Cc1nnc(SCC(=O)NC2CCCc3c2cnn3-c2ccccc2F)o1 (configuration not stated) | 1% | 19% | 6 | -6% | -1%
C[C@@H]1CN([C@@H](C)CO)C(=O)CCCn2nncc2CO[C@@H]1CN(C)C(=O)C1CCCCC1 | 6% | -1% | 11 | -19% | 9%
COc1cc(C(=O)NCc2cccnc2)ccc1OCC(=O)Nc1cccc(C(F)(F)F)c1 | -26% | 3.7µM* | -7 | 5.2µM* | u
O=C(NCc1cccc(F)c1F)C1CCC(=O)N(C2CCCCCC2)C1 (configuration not stated) | 1% | 3% | 3 | -3% | 1%
CCc1ccc2ncc3c(-c4ccc(F)cc4)nn(CC(=O)NCc4ccccc4)c3c2c1 | x | -5% | x | -4% | x
COC(C(=O)Nc1ccc(S(=O)(=O)Nc2ccc(F)cc2)cc1)c1ccccc1 (configuration not stated) | u | u | -101* | u | u
CN1CCN(S(=O)(=O)c2cccc(C(=O)N3CCN(c4ccccc4)CC3)c2)CC1 | 0% | 13% | 3 | -18% | 0%
CCCCCOc1ccc(NS(C)(=O)=O)cc1 | -11% | -23% | -13 | 0% | 1%
O=C(NCCN1CCC(n2c(=O)[nH]c3ccccc32)CC1)c1cccc(F)c1 | -10% | -23% | -74* | -29% | 13%
CC(C)N(Cc1cn(C)nc1-c1cccc(Cl)c1)Cc1nccn1C | -8% | u | u | u | -6%
O=C(CSc1nc2ccccc2c(=O)n1-c1ccccc1Cl)Nc1cccc(S(=O)(=O)N2CCOCC2)c1 | -9% | u | -12 | 15µM* | -6%
Cc1ccc(SCC(=O)Nc2nnc(-c3ccco3)o2)cc1 | -9% | 29µM* | 13 | -6% | -3%
CN(C)C(=S)Nc1ccc(Cc2ccncc2)cc1 | 4% | 1% | 12 | -1% | -3%
CCCCCCn1c(CN2CCN(CCO)CC2)nc2c1c(=O)n(C)c(=O)n2C | -8% | -5% | -5 | -13% | -4%
CC1S/C(=C(\C#N)C(=O)NCc2ccco2)N(Cc2ccco2)C1=O (configuration not stated) | 0% | u | 26 | 8.2µM* | -4%
CCNC(=O)CSc1nc2ccccc2c(=O)n1CCCOC(C)C | 13% | -12% | 2 | -6% | 18%
CCN1CCN(c2ccc(S(=O)(=O)N3CCCCC3)cc2NC(=O)c2ccc(C)c(C)c2)CC1 | -21% | 23µM* | -10 | u | -28%
COc1ccc(Cn2c(CCC(=O)Nc3ccc(C)c(C)c3)nc3cccnc32)cc1 | -23% | 21µM* | u | 13µM*! | -18%
C#CCN1C(=O)C(O)(CC(=O)/C=C/c2ccco2)c2ccccc21 (configuration not stated) | -8% | 3.7µM* | 6 | 5.8µM* | -2%
CCOC(=O)CNC(=O)CNC(=O)c1ccc(OC(C)C)cc1 | 0% | -2% | 1 | 0% | -3%
CC1CCCCN1S(=O)(=O)c1ccc(C(=O)Nc2sccc2C(N)=O)cc1 (configuration not stated) | -10% | -13% | -22 | -6% | -12%
N#Cc1ccccc1OCC(=O)N(Cc1nnc(-c2ccccc2Cl)o1)C1CC1 | 3% | 16µM* | 1 | u | -2%
SMILES | HT1080 IDH1KD tx | DT40 TDP1 no CPT | IL1B secr inh | TDP1 cell CPT | HT1080-NT tox
O=[N+]([O-])c1ccc(NCc2ccc(Cl)cc2)nc1 | -15% | -9% | -78* | -2% | -25%
CCC(C)Cn1cnc2c(SCc3ccccn3)nc(N)nc21 (configuration not stated) | -11% | u | -9 | -14% | -14%
Cc1ccc(N2C(=O)C(CC(=O)Nc3cccc(F)c3)N(CCc3ccccc3F)C2=O)cc1 (configuration not stated) | x | 21µM* | x | 16µM* | x
C/C(CC(=O)NCc1ccccc1Cl)=N/NC(=O)c1ccccn1 | 21% | -14% | 11 | -1% | 23%
COC1C(C)=C(C)C(=O)N1Cc1ccc(F)cc1 (configuration not stated) | -5% | -25% | 33 | u | 12%
Cc1onc(-c2c(F)cccc2Cl)c1C(=O)c1ccccc1 | 9% | u | x | 1% | 2%
O=C(CSc1cn(CC(=O)N2CCOCC2)c2ccccc12)Nc1ccccc1F | x | -5% | x | -1% | x
O=C1N/C(=N\N=C\c2cccs2)SC1Cc1cccc(Cl)c1Cl (configuration not stated) | 6.5µM* | 5.2µM* | 15 | 3.3µM* | 4.6µM*
Nc1c(N=Nc2ccc([N+](=O)[O-])cc2)c(S(=O)(=O)O)cc2cc(S(=O)(=O)O)c(/C=C/c3ccccc3)c(O)c12 | x | 14µM* | x | 10µM* | x
CCc1ccc(NC(=O)C2=CC=CN3CCS(=O)(=O)N=C23)cc1 | -6% | 1% | u | -18% | 0%
Cc1cccc(C)c1NC(=S)N(CCCN1CCCCC1)Cc1ccco1 | -7% | -3% | -10 | 0% | -25%
COc1ccc(C(NC(=O)C2CCN(CCOc3ccc(Cl)cc3Cl)CC2)c2ccccn2)cc1 (configuration not stated) | 21µM* | 23µM* | -56* | u | 23µM*
COc1ccc(-n2c(SC(C)C(=O)Nc3ccc(NC(C)=O)cc3)nc3ccccc3c2=O)cc1OC (configuration not stated) | -15% | -21% | 5 | -16% | -10%
COc1ccc(NC(=S)Nc2ccccn2)cc1 | 15% | u | -13 | u | -15%
COc1ccc(C(O)c2ncc(-c3cccc(OC)c3)[nH]2)cc1 (configuration not stated) | 0% | -22% | -5 | -7% | -2%

From PubChem BioAssay
